# Compound activity: PubChem, National Center for Advancing Translational Sciences (NCATS)
# HT1080 IDH1KD tx – qHTS for induction of synthetic lethality in tumor cells producing 2HG: qHTS for the HT-1080-IDH1KD cell line; AID 686971, 2013; 2% of 360,000 active; Potency, µM (top dose mostly 46.1 µM), usual class: cytotoxic; HT-1080 IDH1 knockdown viability, ATP luminescence, 48 h
#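 In this qHTS, HT-1080 cells depleted of IDH1 are exposed for 48 h at 37 °C to compound titrations. Toxicity is scored from CellTiter-Glo luminescence, with DMSO as full viability and medium alone as none.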
# KB-3-1 cytotox – qHTS assay for MDR1-selective chemotherapeutics: Primary screen using the parental adenocarcinoma cell KB-3-1; Potency, µM (top dose mostly 46.1 µM), most hits filed as cytotoxic; KB-3-1 viability, CellTiter-Glo ATP luminescence, 72 h; 1.4% of 400,000 active; further: nearly all actives have a fitted effect of over 60% in size
#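 72 h, 37 °C compound treatment of KB-3-1 parental cells; CellTiter-Glo added, 10 min, luminescence read. Data corrected against DMSO-only plates and normalized before curve fitting.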
# HT1080-NT tox – qHTS for induction of synthetic lethality in tumor cells producing 2HG: qHTS for the HT-1080-NT fibrosarcoma cell line; 1.6% of 360,000 active; HT-1080-NT fibrosarcoma viability, CellTiter-Glo ATP luminescence, 48 h; AID 686970, 2013; Potency, µM (highest dose often 46.1 µM), usual class: cytotoxic;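 further: NT is the 2HG producing partner of a matched IDH1 knockdown line; nearly all actives have a fitted effect of over 55% in size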
#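 Fibrosarcoma NT cells, 750 per well in 5% FBS RPMI, were exposed to compound for 48 hours. Viability: CellTiter-Glo luminescence.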
# KB-V1 cytotox – qHTS assay for MDR1-selective chemotherapeutics: Primary screen using the drug-selected MDR subline cells KB-V1 | Potency, µM (titrated, usually from 46.1 µM), hits mostly cytotoxic | KB-V1 MDR cells viability, CellTiter-Glo, 72 h | 3.4% of 400,000 active; further: nearly all actives have a fitted effect of over 60% in size
#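 In this primary screen, KB-V1 cells overexpressing P-gp are incubated with library compounds (lowest to highest concentration) for 72 h at 37 degrees C before a luminescent ATP viability read.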
# A number is an active result; 0 = inactive; ? = inconclusive; - = no result shown; [ ] = another dose, or the depositor's remark. Sampled rows, rich in hits. Any-hit rate of the full collection: about 5.7%. The call rests on the fitted dose curve; in most records, active means well fitted curve in the direction sought with a large enough effect; inconclusive means small, poorly fitted or top-dose-only effect, or another doubt; inactive means no such curve, though single readings can be large; an effect the other way counts as inactive or inconclusive.
SMILES,HT1080 IDH1KD tx,KB-3-1 cytotox,HT1080-NT tox,KB-V1 cytotox
CCc1ccc2nc(N(CCCN(C)C)C(=O)c3ccc(S(=O)(=O)N(C)C4CCCCC4)cc3)sc2c1,23µM,?,?,0
COC(=O)c1cc2oc3ccccc3c2n1CC(=O)Nc1cccc(SC)c1,-,0,-,0
CN(Cc1ccccc1)Cc1nc2c(c(=O)n(C)c(=O)n2C)n1CCc1ccccc1,0,0,0,0
COc1ccc(N(CC(=O)Nc2cc(Cl)ccc2C)S(=O)(=O)c2c(C)n[nH]c2C)cc1,?,9.2µM,?,0
C[n+]1ccc(/C=C/c2cc[n+](C)c3ccccc23)c2ccccc21,-,?,-,0
COC(=O)[C@]12CCCCC=C1N(Cc1ccc3c(c1)OCO3)C(=O)[C@H](CC(=O)NCCc1ccccc1OC)C2,12µM,0,?,0
Cc1nn2c(N3CCN(C(=O)c4ccco4)CC3)cc(C(C)(C)C)nc2c1-c1ccccc1,0[9.24 µM],?,0,18µM
COC(CNC(=O)C1CCN(C(=O)c2cc3oc(C)cc3n2Cc2c(F)cccc2Cl)CC1)OC,0,?,0,8.2µM
COc1cc(OC)cc(C2=Cc3ccccc3C(CC(C)=O)N2c2ccc(C#CC3(N)CCCCC3)cc2)c1 (stereo unspecified),13µM,?,14.6µM,?
CCOCCCNC(=O)C(c1ccc(C)cc1)N(Cc1ccc2c(c1)OCO2)C(=O)c1ccccc1O (stereo unspecified),-,0,-,0
COc1cc(NC(=O)CSc2ncc(S(=O)(=O)c3ccc(Br)cc3)c(=O)[nH]2)cc(OC)c1,-,0,-,0
COc1ccc(-c2nnc(SCC(=O)Nc3ccc(C)c(C)c3)s2)cc1,-,0,-,0
COc1ccc(S(=O)(=O)Nc2ccc3oc4c(c3c2)C(=O)CC(C)(C)C4)cc1,-,?,-,18µM
O=C(CN(C(=O)c1ccccc1Cl)C1CCCCC1)Nc1ccc(Cl)c([N+](=O)[O-])c1,?,0,0,0
Cc1ccc(Nc2cc(C(=O)NCCCN3CCOCC3)c3ccccc3n2)cc1C,?,0,23.1µM,0
CCOc1ccc(N2C(=O)C3=C(C(c4ccc(Cl)cc4)=NCCN3)C2c2cccnc2)cc1 (stereo unspecified),14.6µM,?,?,0
CC(=O)/C(C#N)=C1\NC(=O)C(Cc2ccc(C)c(Cl)c2)S1 (stereo unspecified),?,18µM,0,9.2µM
CCOC(=O)CCn1c(=O)c2c(nc(Br)n2Cc2ccccc2)n(C)c1=O,0,0,0,0
CCOC(=O)c1sc(NC(=O)CSc2nnc(Cc3ccccc3)o2)c(C(=O)OCC)c1C,0,0,0,7.3µM
O=[N+]([O-])c1ccc(Cl)c(CN2CCN(c3ncc(Cc4ccccc4)cn3)CC2)c1,0,?,0,5.2µM
O=C(C[n+]1cc(-c2ccc(Cl)cc2)n2c1CCCCC2)c1ccccc1,0,?,0,0
COc1cc(C=C2CN(C)C(=O)C2=O)ccc1O,0,0,0,0
Cc1c(Cl)sn(-c2ccc(Cl)cc2)c1=O,2.59µM,16.4µM,25.9µM,?
Cc1ccc(NC(=O)c2ccc(CN3CCc4ccccc4C3)cc2)cc1,?,0,?,4.1µM
O=C(NCCN1CCOCC1)c1ccc2ccccc2c1,0,0,0,0
SMILES,HT1080 IDH1KD tx,KB-3-1 cytotox,HT1080-NT tox,KB-V1 cytotox
CCC1CCCCN1C(=O)CCCOc1ccccc1 (stereo unspecified),0,0,0,?
CC(C)c1ccc(C2C3=C(COC3=O)Nc3cc4c(cc32)OCO4)cc1 (stereo unspecified),1.6µM,0.73µM,1.5µM,1.2µM
Cc1cc(Nc2ccccc2)nc(NCc2ccccc2)n1,23.1µM,20.6µM,?,10.3µM
COc1ccc2nc(NCCO)[nH]c2c1,0,0,0,0
CC(C)C[C@H]1CNC(=S)N1C[C@H]1CCCN1C[C@H](CC(C)C)N1C[C@H](Cc2ccc(O)cc2)N(CCc2ccccc2)C1=S,?,?,18.4µM,?
CC(=O)NC1=CC(=O)c2nonc2C1=O,-,5.2µM,-,0
CCc1cc2c3c(c1)C1(C(=O)N3C(C)(C)C=C2C)C(C#N)=C(N)Oc2[nH]c(=O)[nH]c(=O)c21 (stereo unspecified),16µM,?,23µM,?
O=[N+]([O-])c1ccc(/C=C/c2nc3ccc([N+](=O)[O-])cc3[nH]2)cc1,0,0,0,3.66µM
COc1ccc(NS(=O)(=O)c2cccc(NC(=O)c3ccc(Cl)nc3)c2)cc1,6.51µM,?,1.64µM,2.91µM
O=C1c2c(-c3ccc(Br)cc3)noc2CCN1Cc1cn(-c2ccc(Cl)cc2)nn1,0,21µM,?,18µM
Cc1ccc(CNC(=O)CSc2nc3ccccc3nc2Cc2ccc(C)cc2)cc1,-,0,-,0
COc1cccc(Cn2cnc(-c3ccccc3OC)c2-c2ccco2)c1,0,?,0,?
CCOCCn1ccc2c(OCC(=O)Nc3cc(OC)ccc3OC)cccc2c1=O,0,0,0,16µM
O=S(=O)(c1ccc(F)cc1)c1snnc1-c1ccccc1,?,13µM,6.51µM,0
COc1ccc2c(CNC3CCCCCC3)c(C(=O)O)n(Cc3ccccc3F)c2c1,-,0,-,0
Cc1cccc(N=Nc2ccc(O)c3ncccc23)c1,7.3µM,?,?,0
CC(C)C[C@@H]1CC2=C(C(=O)OC(C)(C)O2)[C@H](CCc2ccccc2)O1,0,0,0,?
O=c1[nH]c(=O)n(C2CC(O)C(CO)O2)cc1Br (stereo unspecified),?,0,0,0
O=C1C=C(c2ccc3ncccc3c2)C[C@@H](c2ccc(F)cc2)C1,0,0,0,0
O=C(CN1CCN(C(=O)C2CC2)CC1)Nc1cc(C(F)(F)F)cc(C(F)(F)F)c1,0,0,0,21µM
COc1ccc(-c2nc3c(c(=O)[nH]c(=O)n3Cc3ccccc3)n2Cc2ccccc2)cc1,?,?,?,3.7µM
Cc1cn2c(=O)c(S(=O)(=O)NCc3ccc(F)cc3)c(C)nc2s1,-,0,-,0
Cc1cc(C)c2nc(NNC(=O)c3ccc(S(=O)(=O)N4CCCCC4)cc3)sc2c1,?,?,?,0
O=[N+]([O-])/C=C\c1ccc(N2CCCC2)c(F)c1,3.3µM,?,?,?
COc1cc2[nH]cc(C(=O)NCc3cccs3)c(=O)c2cc1OC,?,0,20µM,0
SMILES,HT1080 IDH1KD tx,KB-3-1 cytotox,HT1080-NT tox,KB-V1 cytotox
CCOC(=O)/C=C/C(=O)Nc1cccc([N+](=O)[O-])c1,0,?,?,0
Cc1ccc(-c2nc(SCCOc3ccccc3C)n3[nH]c(=O)cc3n2)cc1,-,?,-,0
COc1ccc(NC(=O)C2Cc3c(-c4ccc5c(c4)OCO5)ccnc3O2)cc1OC (stereo unspecified),16.4µM,?,?,0
CCn1cc(S(=O)(=O)c2ccc(OC)cc2)c(=O)c2cc(OC)ccc21,0,0,0,0
Cc1ccnc(NC(=S)N2CCN(c3ccc(C#N)cc3)CC2)c1,-,0,-,0
N#Cc1c(N)n(-c2cccc(Cl)c2)c2nc3ccccc3nc12,-,0,-,0
